Drawing on ChEMBL document CHEMBL1961873, “Compounds: GSK PKIS; Assays: Nanosyn kinase panel” (2012), this text covers inhibition for one compound.

A word on the inhibition: it is the relative decrease from the control value, in per cent.

The target in experiment [1] is Sphingosine kinase 1 (Homo sapiens) (UniProt Q9NYA1). The settings on record: at 1 µM.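 Also: mean SPHK1 inhibition value reported from the GSK PKIS kinase panel screen.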
For experiment [2], the target named is T1, Sphingosine kinase 2 (Homo sapiens) (UniProt Q9NRA0).
T1 sequence (whole entry): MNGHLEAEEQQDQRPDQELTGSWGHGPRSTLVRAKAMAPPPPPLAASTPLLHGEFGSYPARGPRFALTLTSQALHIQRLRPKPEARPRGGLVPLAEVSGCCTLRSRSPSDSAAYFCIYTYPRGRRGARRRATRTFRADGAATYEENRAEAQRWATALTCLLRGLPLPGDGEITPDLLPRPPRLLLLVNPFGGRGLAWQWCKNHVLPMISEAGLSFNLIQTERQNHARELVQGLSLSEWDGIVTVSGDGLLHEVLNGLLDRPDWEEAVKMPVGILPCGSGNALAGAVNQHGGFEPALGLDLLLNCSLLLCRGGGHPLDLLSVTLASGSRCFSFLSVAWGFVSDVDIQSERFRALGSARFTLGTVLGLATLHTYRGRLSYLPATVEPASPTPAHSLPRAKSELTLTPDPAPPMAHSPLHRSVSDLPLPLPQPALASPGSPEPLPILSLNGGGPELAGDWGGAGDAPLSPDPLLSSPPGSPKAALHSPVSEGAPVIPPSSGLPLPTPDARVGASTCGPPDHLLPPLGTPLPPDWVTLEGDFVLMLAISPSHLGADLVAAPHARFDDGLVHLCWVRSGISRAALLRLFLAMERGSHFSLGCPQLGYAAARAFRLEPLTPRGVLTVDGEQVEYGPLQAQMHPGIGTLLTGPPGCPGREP
As to conditions: at 0.1 µM.

Experiment [3] has as its target T1, Sphingosine kinase 2 (Homo sapiens). As to conditions: at 1 µM.
Experiment [4] addresses Casein kinase II subunit alpha (Homo sapiens) (UniProt P68400). As to conditions: at 0.1 µM.
For experiment [5] the target is unchanged. As to conditions: at 1 µM.
Experiment [6] concerns the target T2, Inhibitor of nuclear factor kappa-B kinase subunit alpha (Homo sapiens) (UniProt O15111).
T2 sequence (whole entry): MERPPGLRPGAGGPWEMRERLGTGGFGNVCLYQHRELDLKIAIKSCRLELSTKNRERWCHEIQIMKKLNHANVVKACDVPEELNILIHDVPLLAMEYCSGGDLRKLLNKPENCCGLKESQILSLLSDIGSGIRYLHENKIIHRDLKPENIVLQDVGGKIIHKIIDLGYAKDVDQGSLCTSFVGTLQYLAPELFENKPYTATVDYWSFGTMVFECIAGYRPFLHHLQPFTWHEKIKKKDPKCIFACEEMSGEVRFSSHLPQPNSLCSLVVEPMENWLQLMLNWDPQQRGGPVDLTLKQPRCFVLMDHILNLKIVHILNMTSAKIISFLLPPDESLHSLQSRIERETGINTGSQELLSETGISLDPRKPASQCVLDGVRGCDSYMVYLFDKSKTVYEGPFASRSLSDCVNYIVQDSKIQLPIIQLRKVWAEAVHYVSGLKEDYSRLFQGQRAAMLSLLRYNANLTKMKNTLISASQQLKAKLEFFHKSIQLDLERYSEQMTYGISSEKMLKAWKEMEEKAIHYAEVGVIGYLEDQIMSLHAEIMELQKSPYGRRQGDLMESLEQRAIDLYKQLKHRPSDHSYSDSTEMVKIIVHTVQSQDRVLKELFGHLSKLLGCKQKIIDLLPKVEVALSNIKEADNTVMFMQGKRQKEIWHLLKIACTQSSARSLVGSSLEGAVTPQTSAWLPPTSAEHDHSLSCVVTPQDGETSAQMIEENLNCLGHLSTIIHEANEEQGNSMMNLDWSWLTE
As to conditions: at 0.1 µM.

The target of experiment [7] is T2, Inhibitor of nuclear factor kappa-B kinase subunit alpha (Homo sapiens). The settings on record: at 1 µM.
Experiment [8] deals with T3, Inhibitor of nuclear factor kappa-B kinase subunit beta (Homo sapiens) (UniProt O14920).
T3 sequence (whole entry): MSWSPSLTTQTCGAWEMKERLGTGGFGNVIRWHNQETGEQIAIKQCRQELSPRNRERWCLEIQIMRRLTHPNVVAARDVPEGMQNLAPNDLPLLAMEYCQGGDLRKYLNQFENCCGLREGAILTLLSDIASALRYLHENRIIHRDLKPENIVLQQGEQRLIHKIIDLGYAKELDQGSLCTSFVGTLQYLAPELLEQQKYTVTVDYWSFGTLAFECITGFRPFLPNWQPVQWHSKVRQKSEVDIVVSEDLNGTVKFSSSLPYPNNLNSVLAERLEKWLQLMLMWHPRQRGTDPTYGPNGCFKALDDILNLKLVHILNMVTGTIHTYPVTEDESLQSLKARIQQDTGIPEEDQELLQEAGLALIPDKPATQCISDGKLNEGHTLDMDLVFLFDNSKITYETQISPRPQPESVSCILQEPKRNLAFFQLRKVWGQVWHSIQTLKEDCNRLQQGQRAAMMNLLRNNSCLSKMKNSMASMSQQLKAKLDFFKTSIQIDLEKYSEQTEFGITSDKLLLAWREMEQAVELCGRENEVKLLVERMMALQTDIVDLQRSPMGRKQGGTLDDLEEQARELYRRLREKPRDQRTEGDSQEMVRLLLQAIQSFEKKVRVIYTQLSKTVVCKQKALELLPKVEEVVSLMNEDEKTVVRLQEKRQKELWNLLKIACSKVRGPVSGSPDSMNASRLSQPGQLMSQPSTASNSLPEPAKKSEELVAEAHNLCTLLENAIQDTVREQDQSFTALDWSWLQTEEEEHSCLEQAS
As to conditions: at 0.1 µM.

The target of experiment [9] is T3, Inhibitor of nuclear factor kappa-B kinase subunit beta (Homo sapiens). As to conditions: at 1 µM.
Experiment [10] concerns the target T4, Inhibitor of nuclear factor kappa-B kinase subunit epsilon (Homo sapiens) (UniProt Q14164).
T4 sequence (whole entry): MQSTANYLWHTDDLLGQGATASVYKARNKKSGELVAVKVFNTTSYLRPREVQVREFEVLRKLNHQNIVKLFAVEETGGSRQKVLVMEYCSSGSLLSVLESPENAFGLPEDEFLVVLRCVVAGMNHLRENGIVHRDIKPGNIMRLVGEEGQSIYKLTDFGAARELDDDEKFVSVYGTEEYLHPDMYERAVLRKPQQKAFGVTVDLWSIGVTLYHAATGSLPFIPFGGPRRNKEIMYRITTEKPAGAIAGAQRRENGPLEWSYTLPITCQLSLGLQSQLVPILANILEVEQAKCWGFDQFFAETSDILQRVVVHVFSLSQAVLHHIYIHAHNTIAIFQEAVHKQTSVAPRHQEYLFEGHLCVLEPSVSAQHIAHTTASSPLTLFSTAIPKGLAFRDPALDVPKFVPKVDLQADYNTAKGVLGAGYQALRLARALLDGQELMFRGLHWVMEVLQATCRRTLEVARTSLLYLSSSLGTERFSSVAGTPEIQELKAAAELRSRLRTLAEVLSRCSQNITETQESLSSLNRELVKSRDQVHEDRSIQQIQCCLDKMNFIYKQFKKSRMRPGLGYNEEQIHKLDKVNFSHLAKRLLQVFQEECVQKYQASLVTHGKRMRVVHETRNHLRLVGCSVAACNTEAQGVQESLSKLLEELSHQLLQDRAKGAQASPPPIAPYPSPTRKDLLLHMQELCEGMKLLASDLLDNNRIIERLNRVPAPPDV
As to conditions: at 0.1 µM.

The target in experiment [11] is T4, Inhibitor of nuclear factor kappa-B kinase subunit epsilon (Homo sapiens). The settings on record: at 1 µM.
In experiment [12] the target is T5, Serine/threonine-protein kinase Nek1 (Homo sapiens) (UniProt Q96PY6).
T5 sequence (whole entry): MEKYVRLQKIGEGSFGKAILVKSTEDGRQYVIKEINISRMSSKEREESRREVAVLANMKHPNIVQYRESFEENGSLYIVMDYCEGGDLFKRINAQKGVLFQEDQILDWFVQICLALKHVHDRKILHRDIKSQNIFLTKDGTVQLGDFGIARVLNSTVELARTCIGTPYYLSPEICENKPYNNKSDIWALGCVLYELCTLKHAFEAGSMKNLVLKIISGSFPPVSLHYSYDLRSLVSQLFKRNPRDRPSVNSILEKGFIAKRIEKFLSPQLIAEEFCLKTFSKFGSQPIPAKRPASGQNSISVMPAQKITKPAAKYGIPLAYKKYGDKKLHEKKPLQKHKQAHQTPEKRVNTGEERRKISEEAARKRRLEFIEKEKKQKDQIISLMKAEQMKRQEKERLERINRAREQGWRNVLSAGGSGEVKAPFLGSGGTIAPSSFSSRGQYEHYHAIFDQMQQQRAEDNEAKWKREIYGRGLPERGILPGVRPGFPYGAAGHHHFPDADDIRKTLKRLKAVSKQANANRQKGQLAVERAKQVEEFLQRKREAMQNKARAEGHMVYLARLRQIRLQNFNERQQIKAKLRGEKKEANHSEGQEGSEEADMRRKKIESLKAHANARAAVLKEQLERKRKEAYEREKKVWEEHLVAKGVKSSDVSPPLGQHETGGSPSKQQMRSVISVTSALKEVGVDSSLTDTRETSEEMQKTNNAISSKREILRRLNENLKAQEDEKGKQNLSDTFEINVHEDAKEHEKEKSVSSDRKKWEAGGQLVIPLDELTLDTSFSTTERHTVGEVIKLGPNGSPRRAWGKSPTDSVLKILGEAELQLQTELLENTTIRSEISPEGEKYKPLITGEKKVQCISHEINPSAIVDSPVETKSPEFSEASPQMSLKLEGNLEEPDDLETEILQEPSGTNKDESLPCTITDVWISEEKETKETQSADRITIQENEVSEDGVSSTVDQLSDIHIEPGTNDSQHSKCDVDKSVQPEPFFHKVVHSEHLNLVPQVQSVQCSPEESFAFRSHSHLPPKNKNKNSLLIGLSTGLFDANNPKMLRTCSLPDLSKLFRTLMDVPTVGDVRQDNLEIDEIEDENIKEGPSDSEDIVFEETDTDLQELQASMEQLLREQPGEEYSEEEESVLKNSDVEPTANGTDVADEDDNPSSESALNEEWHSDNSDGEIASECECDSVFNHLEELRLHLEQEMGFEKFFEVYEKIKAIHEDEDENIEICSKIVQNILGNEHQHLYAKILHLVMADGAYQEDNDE
As to conditions: at 0.1 µM.

In experiment [13] the target is T5, Serine/threonine-protein kinase Nek1 (Homo sapiens). The settings on record: at 1 µM.
Experiment [14] has as its target T6, Serine/threonine-protein kinase Nek2 (Homo sapiens) (UniProt P51955).
T6 sequence (whole entry): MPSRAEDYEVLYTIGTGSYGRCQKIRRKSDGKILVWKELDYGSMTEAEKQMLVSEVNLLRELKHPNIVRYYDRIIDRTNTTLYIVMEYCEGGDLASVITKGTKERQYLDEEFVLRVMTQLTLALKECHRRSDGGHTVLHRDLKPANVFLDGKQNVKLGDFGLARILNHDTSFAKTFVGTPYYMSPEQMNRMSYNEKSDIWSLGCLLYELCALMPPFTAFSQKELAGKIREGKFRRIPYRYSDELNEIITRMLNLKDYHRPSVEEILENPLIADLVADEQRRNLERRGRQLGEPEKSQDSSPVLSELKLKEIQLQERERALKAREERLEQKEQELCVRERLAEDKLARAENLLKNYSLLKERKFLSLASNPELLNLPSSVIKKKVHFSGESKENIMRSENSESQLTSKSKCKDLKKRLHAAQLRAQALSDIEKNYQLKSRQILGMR
The settings on record: at 0.1 µM.

Experiment [15] deals with T6, Serine/threonine-protein kinase Nek2 (Homo sapiens). The settings on record: at 1 µM.
The target in experiment [16] is Serine/threonine-protein kinase Nek6 (Homo sapiens) (UniProt Q9HC98). As to conditions: at 0.1 µM.
Sequence of Serine/threonine-protein kinase Nek6 (Homo sapiens) (Q9HC98 whole entry): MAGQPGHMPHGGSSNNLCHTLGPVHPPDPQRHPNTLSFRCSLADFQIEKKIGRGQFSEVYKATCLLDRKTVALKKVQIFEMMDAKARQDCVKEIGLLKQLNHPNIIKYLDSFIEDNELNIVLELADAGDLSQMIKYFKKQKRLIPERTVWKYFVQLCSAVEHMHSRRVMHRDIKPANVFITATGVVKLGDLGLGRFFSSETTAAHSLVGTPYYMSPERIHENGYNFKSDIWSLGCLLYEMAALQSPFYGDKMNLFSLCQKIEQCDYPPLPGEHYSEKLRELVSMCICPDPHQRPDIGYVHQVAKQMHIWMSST
Experiment [17] has the same target. The settings on record: at 1 µM.
Experiment [18] concerns the target Serine/threonine-protein kinase Nek7 (Homo sapiens) (UniProt Q8TDX7). The settings on record: at 0.1 µM.
For experiment [19] the target is unchanged. As to conditions: at 1 µM.
Experiment [20] has as its target T7, Serine/threonine-protein kinase Nek9 (Homo sapiens) (UniProt Q8TD19).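 Also: reported value is the mean percent inhibition of NEK9.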
T7 sequence (whole entry): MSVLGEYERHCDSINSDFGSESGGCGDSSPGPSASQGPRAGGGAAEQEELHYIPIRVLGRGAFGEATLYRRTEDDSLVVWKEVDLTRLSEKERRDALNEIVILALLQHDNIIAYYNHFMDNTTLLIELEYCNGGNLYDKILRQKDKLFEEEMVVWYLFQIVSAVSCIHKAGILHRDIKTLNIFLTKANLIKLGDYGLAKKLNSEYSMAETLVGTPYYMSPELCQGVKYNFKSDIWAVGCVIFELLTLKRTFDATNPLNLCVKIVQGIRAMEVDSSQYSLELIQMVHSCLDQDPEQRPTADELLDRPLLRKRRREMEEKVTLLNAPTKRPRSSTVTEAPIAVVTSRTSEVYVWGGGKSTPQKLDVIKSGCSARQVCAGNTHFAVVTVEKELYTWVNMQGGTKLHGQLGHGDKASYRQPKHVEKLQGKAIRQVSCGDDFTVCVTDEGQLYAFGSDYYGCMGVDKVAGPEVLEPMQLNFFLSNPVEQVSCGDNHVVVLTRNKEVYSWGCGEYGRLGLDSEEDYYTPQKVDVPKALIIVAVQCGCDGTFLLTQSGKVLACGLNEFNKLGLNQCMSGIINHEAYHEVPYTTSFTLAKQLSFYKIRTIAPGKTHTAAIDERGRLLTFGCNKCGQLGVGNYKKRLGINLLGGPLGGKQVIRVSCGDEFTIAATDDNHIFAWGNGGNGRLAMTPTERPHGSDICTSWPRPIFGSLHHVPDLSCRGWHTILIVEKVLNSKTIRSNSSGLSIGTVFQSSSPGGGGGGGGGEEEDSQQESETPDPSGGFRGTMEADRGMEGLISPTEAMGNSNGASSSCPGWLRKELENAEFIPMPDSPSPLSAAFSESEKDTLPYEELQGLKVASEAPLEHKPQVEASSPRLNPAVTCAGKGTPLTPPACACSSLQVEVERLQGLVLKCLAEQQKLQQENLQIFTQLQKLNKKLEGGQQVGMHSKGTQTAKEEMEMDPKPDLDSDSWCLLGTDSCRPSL
As to conditions: at 0.1 µM.

Sequence of Casein kinase II subunit alpha (Homo sapiens) (P68400 whole entry, looked up): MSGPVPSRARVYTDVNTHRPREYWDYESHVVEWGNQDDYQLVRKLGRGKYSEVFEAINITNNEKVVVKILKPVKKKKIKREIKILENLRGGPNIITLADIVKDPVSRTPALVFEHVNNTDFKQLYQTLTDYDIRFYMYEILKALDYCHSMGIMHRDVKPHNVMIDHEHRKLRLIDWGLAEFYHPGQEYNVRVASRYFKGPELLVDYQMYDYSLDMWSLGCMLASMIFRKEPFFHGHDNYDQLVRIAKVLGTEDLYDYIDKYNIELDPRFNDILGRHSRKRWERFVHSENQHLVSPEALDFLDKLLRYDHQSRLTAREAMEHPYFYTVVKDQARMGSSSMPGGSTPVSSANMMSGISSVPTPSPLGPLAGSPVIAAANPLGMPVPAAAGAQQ
Sequence of Serine/threonine-protein kinase Nek7 (Homo sapiens) (Q8TDX7 whole entry, looked up): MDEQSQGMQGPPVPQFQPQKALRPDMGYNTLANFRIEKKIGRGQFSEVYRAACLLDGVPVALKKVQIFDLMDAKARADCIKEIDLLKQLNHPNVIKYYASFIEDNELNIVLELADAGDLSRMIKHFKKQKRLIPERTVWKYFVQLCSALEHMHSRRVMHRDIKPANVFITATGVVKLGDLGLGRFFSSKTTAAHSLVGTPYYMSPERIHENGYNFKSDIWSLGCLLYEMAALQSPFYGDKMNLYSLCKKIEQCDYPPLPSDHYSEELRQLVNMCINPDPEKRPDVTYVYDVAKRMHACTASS
Sequence of Sphingosine kinase 1 (Homo sapiens) (Q9NYA1 whole entry): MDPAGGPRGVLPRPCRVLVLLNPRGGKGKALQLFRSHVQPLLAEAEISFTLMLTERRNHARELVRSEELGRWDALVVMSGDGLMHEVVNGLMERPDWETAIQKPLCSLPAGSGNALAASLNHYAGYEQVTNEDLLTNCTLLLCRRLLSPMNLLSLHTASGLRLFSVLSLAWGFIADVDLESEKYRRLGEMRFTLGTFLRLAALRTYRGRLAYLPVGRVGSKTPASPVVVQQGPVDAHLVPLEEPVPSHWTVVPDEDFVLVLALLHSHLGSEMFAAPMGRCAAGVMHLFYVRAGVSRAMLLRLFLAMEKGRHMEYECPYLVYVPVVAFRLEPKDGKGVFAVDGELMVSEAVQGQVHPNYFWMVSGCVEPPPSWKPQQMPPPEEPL

In the case of `COC(=O)Nc1nc2ccc(Oc3ccc(NC(=O)Nc4cccc(Cl)c4)cc3)cc2[nH]1`, the inhibition in experiment [1] was -0.57%; in experiment [2], 0%; in [3], 0%; in [4] it was 4.68%; in experiment [5], 1.84%; in experiment [6], -0.79%. Moreover, the inhibition is 6.02% in [7]; -0.04% in experiment [8]; 1.06% in [9]; 4.59% in [10]; 1.25% in experiment [11]; 0.97% in experiment [12]. The inhibition in [13] is 0.11%; in experiment [14], 0.46%; in experiment [15], 0.04%; in [16], 2.21%; in [17] it was -0.77%; in experiment [18] it was 1.46%. Besides, the inhibition in experiment [19] was 1.97%; in experiment [20], 5.35%.
